GLS inh: inhibitors of human glutaminase (GLS) | GLS enzymatic activity, qHTS titration | Potency, µM (doses to about 45.5 µM), for the others: top-dose activity change, negative = inhibition, actives largely listed as inhibitors | 0.21% of 410,000 active; further: on the % scale 0 is the no-effect control and ±100 the full control effect
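Assay buffer: 45 mM KH2PO4 pH 8.2, 0.02% Tween-20. hKGA acts on L-glutamine (1 mM solution added); product glutamate is reported by an oxidase/peroxidase Amplex Red coupling, with fluorescence taken at baseline and 30 min.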
GLP1R ag: activates the human GLP-1 receptor; P43220; HEK293 GLP-1R CRE-luciferase, luminescence, 4-6 h; cells express a hypersensitive GLP-1R form; Potency, µM (series often up to 45.6 µM), inactives show at the highest dose activation, hits mostly activators; 0.007% of 380,000 active; further: % of control where 0% means no effect
PTHR1 ag: PTHR1 (human) receptor agonism. HEK293 GP2 PTHR1 cells, GloSensor cAMP luminescence, 1 h. 0.075% of 410,000 active. Potency, µM (top dose mostly 115 µM), without a hit: at the highest dose activation, most hits filed as activators. Q03431; further: nearly all actives have a fitted effect of over 55% in size
Target sequence (Q03431 whole entry, looked up): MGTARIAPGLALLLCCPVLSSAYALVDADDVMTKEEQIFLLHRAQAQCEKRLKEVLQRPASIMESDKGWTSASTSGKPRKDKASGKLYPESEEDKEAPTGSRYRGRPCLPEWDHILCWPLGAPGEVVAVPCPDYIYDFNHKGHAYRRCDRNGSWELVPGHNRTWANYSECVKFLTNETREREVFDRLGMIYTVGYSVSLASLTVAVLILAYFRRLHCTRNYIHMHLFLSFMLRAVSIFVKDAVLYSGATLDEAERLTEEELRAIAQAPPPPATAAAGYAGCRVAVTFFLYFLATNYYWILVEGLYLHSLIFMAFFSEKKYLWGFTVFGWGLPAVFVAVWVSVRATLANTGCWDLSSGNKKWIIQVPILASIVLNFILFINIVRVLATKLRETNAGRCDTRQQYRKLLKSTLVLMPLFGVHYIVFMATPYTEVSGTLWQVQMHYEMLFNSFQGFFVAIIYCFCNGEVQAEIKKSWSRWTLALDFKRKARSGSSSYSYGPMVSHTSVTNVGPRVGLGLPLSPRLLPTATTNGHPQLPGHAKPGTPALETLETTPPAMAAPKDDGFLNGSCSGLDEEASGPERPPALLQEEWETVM
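HEK-293-derived GP2 cells expressing PTHR1 and a GloSensor cAMP reporter, 3,000/well, plated overnight, given luciferin plus IBMX (each 0.5 mM as added) for 1 h at 37 °C, then compound for 1 h at 37 °C. Luminescence was read after 15 min at room temperature.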
12-LOX inh: blocks human arachidonate 12S-lipoxygenase. P18054. purified 12hLO, xylenol orange hydroperoxide absorbance. 1.1% of 580,000 active. Potency, µM (series often up to 108 µM), without a hit: at the highest dose activity change, negative = inhibition, usual class: inhibitors; further: on the % scale 0 is the no-effect control and ±100 the full control effect
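Purified human 12hLO (150 nM final) in 25 mM Hepes, 0.01% Triton X-100, pH 7.0 was preincubated 15 min at room temperature with compound. Then 40 uM arachidonic acid was added, 30 min. Hydroperoxide was read by Fe-XO absorbance ratio 573/405 nm.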
GLP1R inv ag: acts as inverse agonist at human GLP-1 receptor; P43220; HEK293 GLP-1R CRE-luciferase, luminescence, 24 h; GLP-1R form is constitutively active; Potency, µM (doses to about 38.3 µM), without a hit: top-dose activity change, negative = inhibition, hits mostly inhibitors; 1.6% of 410,000 active; AID 624417; further: on the % scale 0 is the no-effect control and ±100 the full control effect; nearly all actives have a fitted effect of over 55% in size
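Inverse agonism was detected as reduced cAMP-driven luciferase luminescence after 24 h compound treatment. The cells were HEK293 clones expressing constitutively active human GLP-1R with the reporter. Reporter-only and GPR119 cell lines served as counterscreen controls.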
Glioma ERSR ind: ER stress response induction in glioma; U87-MG GRP78 promoter luciferase reporter, 16 h; Potency, µM, inactives show top-dose activation, usual class: activators; 0.02% of 420,000 active; AID 602332; further: series mostly up to about 76 µM; % of control where 0% means no effect; nearly all actives have a fitted effect of over 35% in size
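ERSR induction read as luciferase luminescence (Bright-Glo, 10 min at room temperature) in stably transfected human U87-MG glioma cells exposed to compounds for 16 h, using GRP78 as sensor.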
An asterisk follows results filed as active; i = inactive; ? = inconclusive; · = no result shown; [ ] = another dose, or the depositor's remark. A selection: hits, their analogues and other compounds. The true share with any hit is near 2.3%. The call rests on the fitted dose curve; in most records, active means well fitted curve in the direction sought with a large enough effect; inconclusive means small, poorly fitted or top-dose-only effect, or another doubt; inactive means no such curve, though single readings can be large; an effect the other way counts as inactive or inconclusive. Potency means the concentration at half of the fitted maximal effect.

SMILES	GLS inh	GLP1R ag	PTHR1 ag	12-LOX inh	GLP1R inv ag	Glioma ERSR ind
O=C(NCc1ccc2c(c1)OCO2)c1ccc(CSCc2ccccc2Cl)o1	-1.0%	3.5%	-13.8%	-16.2%	10µM*	2.5%
O=C(NC1CCCC1)c1cc(-c2ccc(Cl)c(Cl)c2)nc2ccccc12	·	·	·	-22.5%	·	·
Cc1ccccc1-n1c(C)nnc1SCC(=O)NC1CCCc2ccccc21 (configuration not stated)	11.1%	4.5%	i	19.8%	-7.9%	-2.5%
Clc1ccc(-c2cc(CN3CCCCC3)no2)cc1Cl	-8.5%	16.0%	-19.6%	0.0%	10µM*	-2.9%
COc1cc(Cn2c3ccc(NC(=O)CCc4cccnc4)cc3c(=O)n2C)ccc1F	6.1%	3.3%	i	5.8%	-0.8%	-2.9%
CCn1c(C)cs/c1=N\S(=O)(=O)c1ccccc1	-14.8%	1.6%	-7.8%	6.8%	23.5%	-5.6%
CCCSc1ncc(Cl)c(C(=O)Nc2ccccc2C)n1	·	·	·	17.8%	·	·
CCOC(=O)c1c(NC(=S)Nc2ccc(OC)cc2)sc2c1CCCCC2	14.3%	1.6%	i	-17.4%	21.6%	-0.4%
CCSC1=NSC2=NC(=O)/C(=C\c3coc4ccccc4c3=O)C(=N)N12	21.0%	-23.0%	-30.5%	44.7µM*	-14.2%	5.6%
O=C(CCc1c(-c2ccc(F)cc2)[nH]c2ccc(F)cc12)N1CCC1	·	·	·	-21.6%	·	·
C/C(=N\Nc1ccc(C)c(Cl)c1)c1cccnc1	-1.7%	-2.9%	-2.2%	4.47µM*	?	2.2%
O=C(NCC(c1cccs1)N1CCOCC1)c1cccc(S(=O)(=O)Nc2ccc(F)cc2)c1 (configuration not stated)	-5.5%	-5.6%	i	24.7%	-14.2%	-2.3%
CCOC(=O)[C@]12CCCC=C1N(CCc1ccc(OC)c(OC)c1)C(=O)[C@H](CC(=O)NCc1ccccc1)C2	·	·	-16.8%	-15.7%	-15.9%	·
Cc1cnc(CNc2ncncc2-c2ccc3c(c2)OCO3)cn1	·	·	·	-18.8%	·	-4.1%
Cc1ccc(-c2c(C(F)(F)F)nn3c(N4CCN(CCO)CC4)cc(C)nc23)cc1	·	·	·	57.6%	·	·
CCN(CC)CC(=O)Nc1sc(C)cc1C(=O)c1ccc(C)cc1	-12.5%	2.4%	-28.4%	116.8%	10µM*	-4.1%
FC(F)(F)c1cccc(CN2CCC(c3cc(-c4cccs4)n[nH]3)CC2)c1	0.0%	13.7%	-9.9%	?	6.31µM*	-6.7%
CCC(C)C(=O)Nc1ccc(-c2nc3ccccc3o2)cc1 (configuration not stated)	·	·	·	27.5%	·	·
CCOC(=O)C1(CCOc2ccccc2)CCN(Cc2cccc(-n3cccn3)c2)CC1	5.0%	-4.5%	-53.3%	-8.7%	5.01µM*	-4.7%
Cc1ccc(C(=O)c2ccccc2C(=O)OCCOc2ccc(Cl)cc2Cl)cc1	·	·	·	-5.3%	·	·
CCc1ccc(C(=O)COC(=O)Cc2cccc3ccccc23)cc1	·	·	·	7.5%	·	·
O=C(CN1C(=O)NC(c2ccc(Cl)cc2)C2=C1COC2=O)Nc1cc(F)cc(F)c1 (configuration not stated)	·	·	·	11.2µM*	·	·
C#CCOCCOCCOCCNc1nc(N2CCN(C(=O)Cn3cc(CCO)nn3)CC2)nc(N2CCN(C(=O)[C@H](CCCCN)n3cc(CC(C)O)nn3)CC2)n1 (some centres not stated)	-0.6%	6.8%	i	?	7.2%	-4.7%
COc1ccc(-c2noc(CSc3nnc(-c4ccco4)n3C3CCCCC3)n2)cc1OC	·	·	·	6.5%	·	·
CC(C)N1CCC2(CC1)N=C(c1ccc3c(c1)OCO3)CC(c1cc(Cl)ccc1O)N2 (configuration not stated)	22.9%	-40.1%	-18.5%	-2.1%	11.2µM*	-15.9%
SMILES	GLS inh	GLP1R ag	PTHR1 ag	12-LOX inh	GLP1R inv ag	Glioma ERSR ind
O=C(Nc1ccc(-n2ccc(C(F)(F)F)n2)cc1)Nc1cccc(Cl)c1	·	·	·	0.0%	·	·
CCN(CC)CCN(C(=O)c1cc2ccccc2cc1OC)c1nc2ccc(F)cc2s1	-0.1%	-6.1%	i	?	5.01µM*	-3.5%
O=C(O)c1ccc(-n2cccc2/C=C2/SC(=O)N(CC(=O)N3CCCC3)C2=O)cc1	15.8µM*	-1.5%	i	-12.1%	9.1%	-5.1%
Cc1ccccc1Nc1nc(CSc2nnnn2C2CC2)cs1	·	·	·	28.2µM*	·	·
Cn1c(Sc2ccc(Br)cc2)c(C=O)c2ccccc21	2.0%	-22.7%	-18.3%[57.5 µM]	0.9%	4.47µM*	-4.6%
CCNC(=S)N/N=C(\C)c1ccc2ccccc2c1OC(F)F	8.5%	21.3%	-13.3%	39.8µM*	?	0.4%
CCn1cc(CN2CCC(C(=O)Nc3ccc(Oc4ccccc4F)cc3)CC2)cn1	1.2%	-0.7%	-4.7%	?	?	-5.9%
CC(O)CNCCCCOc1ccc(OCc2ccccc2)cc1 (configuration not stated)	-5.7%	-1.1%	-3.9%	1.8%	14.1µM*	-1.3%
CCCCCNC(=O)C(c1cccc2ccccc12)n1c(=O)c(-c2ccco2)nc2ccccc21 (configuration not stated)	·	·	-2.9%	10µM*	?	·
CN(C)CCNC(=O)c1nc2nc(-c3ccccc3)c(-c3ccc(O)c(F)c3)cc2n1C	·	·	·	-27.0%[176 µM]	·	·
CC(C)Oc1ccc(Cc2cnc(=S)[nH]c2N)cc1	-22.1%	-3.3%	-0.6%	35.5µM*	13.4%	-4.7%
CCCN1C(=O)/C(=C/c2ccc(C)o2)SC1=Nc1ccc(OC)cc1	3.9%	-2.0%	i	12.6µM*	?	-5.9%
CCOC(=O)c1c(CN2CCN(CCO)CC2)n(-c2ccccc2)c2cc(Br)c(O)cc12	-9.2%	15.7%	i	?	2.24µM*	-6.7%
Cc1cc(Cn2cc3c4c(cccc42)[C@H](CC(C)C)N[C@H](C(=O)NCC2CC2)C3)no1	·	·	·	-2.0%[176 µM]	·	·
C=CCOc1ccccc1N	·	·	·	5.62µM*	·	·
O=C1COc2ccc(-c3csc(NCC4CCCO4)n3)cc2N1 (configuration not stated)	?	3.8%	-27.0%	44.7µM*	1.9%	3.5%
O=C(Nc1ccccn1)c1cc(-c2ccco2)nc2ccccc12	·	·	·	39.8µM*	·	·
